Screening results (PubChem BioAssay)
KCNQ2 pot: potentiators of rat KCNQ2 potassium channel; B-score at 10 µM; AID 2239; CHO-K1 KCNQ2, FluxOR thallium flux fluorescence; active compounds read high; O88943; 0.54% of 310,000 active;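 active = fluorescence ratio B-score at least 3 SD of library B-scores, with initial fluorescence B-score within 3 of them, cut at about 5.3 in these data; same plate scores as AID 2156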;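 also: B-score of peak minus minimum over baseline fluorescence ratio after K+ and Tl+ stimulus; positive B-score means potentiation of KCNQ2 with more thallium influx and brighter signal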
Target sequence (O88943 whole entry, looked up): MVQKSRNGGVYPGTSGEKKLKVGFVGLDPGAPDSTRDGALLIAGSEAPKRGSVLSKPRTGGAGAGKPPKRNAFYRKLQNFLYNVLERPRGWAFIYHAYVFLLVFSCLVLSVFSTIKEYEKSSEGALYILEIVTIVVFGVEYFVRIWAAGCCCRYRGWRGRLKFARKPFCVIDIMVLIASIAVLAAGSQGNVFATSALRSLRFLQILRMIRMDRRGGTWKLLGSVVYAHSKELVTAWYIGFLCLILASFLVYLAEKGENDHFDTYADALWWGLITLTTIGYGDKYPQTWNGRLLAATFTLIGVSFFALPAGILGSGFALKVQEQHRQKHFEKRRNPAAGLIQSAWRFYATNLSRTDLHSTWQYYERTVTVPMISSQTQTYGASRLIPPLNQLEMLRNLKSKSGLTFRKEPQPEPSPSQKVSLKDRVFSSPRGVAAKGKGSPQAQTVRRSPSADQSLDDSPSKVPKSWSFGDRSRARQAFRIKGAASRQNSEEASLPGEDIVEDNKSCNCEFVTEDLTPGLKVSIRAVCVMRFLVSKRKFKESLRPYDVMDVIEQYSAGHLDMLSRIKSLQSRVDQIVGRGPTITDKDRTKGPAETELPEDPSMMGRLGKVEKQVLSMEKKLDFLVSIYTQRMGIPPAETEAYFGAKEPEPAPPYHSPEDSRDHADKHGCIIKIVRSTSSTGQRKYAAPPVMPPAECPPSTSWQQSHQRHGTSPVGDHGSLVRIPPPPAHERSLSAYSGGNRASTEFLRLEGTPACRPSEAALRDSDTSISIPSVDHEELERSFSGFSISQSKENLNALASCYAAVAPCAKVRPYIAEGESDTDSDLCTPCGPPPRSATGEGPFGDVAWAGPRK
KCNQ2 inh: KCNQ2 (rat) channel inhibition; CHO-K1 KCNQ2, FluxOR thallium flux, 20 min; active compounds read low; B-score at 10 µM; O88943; 1.1% of 310,000 active;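 active = fluorescence ratio B-score at most minus 3 library SDs, with starting brightness B-score within 2 library SDs, cut at about -5.5 in these data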
* = called active by the depositor; i = inactive; nt = no result shown. Shown are actives, neighbours in structure and some others; about 1.6% of the full set was active somewhere.

SMILES	KCNQ2 pot	KCNQ2 inh
O=c1[nH]c(-c2ccc(Cl)cc2)cs1	nt	i
COc1ccc(NC(=O)C2CCN(S(=O)(=O)c3ccc4c(c3)NC(=O)CO4)CC2)cc1	1.44	i
COc1ccc(C2=NN(C(=O)CSc3ncccn3)C(c3ccc(C)cc3)C2)cc1 (stereo not given)	1.88	i
COc1ccc(CNC(=O)C(c2ccco2)N(Cc2cccs2)C(=O)Cc2cccs2)cc1 (stereo not given)	0.01	i
O=C(Nc1ccccc1N1CCCC1)c1cc(S(=O)(=O)N2CCOCC2)ccc1Cl	-5.9	-5.9*
COc1ccc(/C=C2/SC(=S)N(NS(=O)(=O)c3ccccc3)C2=O)cc1	3.49	i
COC(=O)C(Cc1ccc(OC(=O)c2ccccc2C)cc1)N1Cc2ccccc2C1=O (stereo not given)	-5.86	-5.86*
COc1ccccc1N(Cc1ccccc1)S(=O)(=O)c1cccc(C(=O)Nc2ccccn2)c1	nt	i
CN(C)CCCn1c(SCC(=O)N2c3ccccc3Sc3ccccc32)nc2ccccc2c1=O	-6.43	-6.43*
OCCC1CN(Cc2cccn2-c2ccccn2)CCN1Cc1ccccc1 (stereo not given)	0.21	i
CCCCCCSc1ccc([C@H]2N[C@@](CC(C)C)(C(=O)OC)[C@H]3C(=O)N(C)C(=O)[C@@H]23)cc1OC	nt	i
S=c1[nH]cnc2scc(-c3ccccc3)c12	10.5*	i
O=C(c1cnn2c(C(F)(F)F)cc(-c3ccco3)nc12)N1CCc2ccccc2C1	-7	-7*
CN1c2ccccc2C(C)(C)C12C=Cc1cc(O)ccc1O2 (stereo not given)	-7.11	-7.11*
Cc1sc(NC(=O)CCl)c(C(=O)c2ccccc2)c1C	0.96	i
CCCn1c(/C=C/c2ccccc2)nc2ccccc21	-6.13	-6.13*
COc1ccc2nc(SCC(=O)NC3(C#N)CCCCC3)[nH]c2c1	1.59	i
CCC(CC)C(=O)N1c2ccc(F)cc2CCC1C (stereo not given)	nt	i
Cc1ccc(C(=O)N/C(=C\c2cn(S(=O)(=O)N(C)C)c3ccccc23)C(=O)NCCCN2CCOCC2)cc1	0.48	i
Cn1c(=O)c(/C=C/c2ccc(F)cc2)nc2ccccc21	-5.88	-5.88*
O=C(COc1ccccc1)Nc1nnc(-c2ccc3c(c2)CCCC3)o1	nt	i
CCOc1ccc(NC(=O)CN(C)C(=O)c2ccccc2-n2cnnn2)cc1OCC	0.52	i
COC(=O)c1c(NC(=O)CCc2ccc(C)o2)sc(C)c1C	-5.87	-5.87*
COC(=O)c1cc(S(=O)(=O)NCC2CCN(CCc3cccs3)CC2)cn1C	nt	i
NC(=S)N/N=C1\CCOc2ccc(F)cc21	1.78	i
SMILES	KCNQ2 pot	KCNQ2 inh
COc1ccc(OC)c(CCNC(=O)c2ccc(CS(=O)Cc3ccc(Cl)cc3)o2)c1 (stereo not given)	1.64	i
COc1ccc2[nH]c3c(N4CC(C)OC(C)C4)ncnc3c2c1 (stereo not given)	0.36	i
CC(c1ccccc1)C(CC(=O)O)C(=O)Nc1ccc(Cl)c(Cl)c1 (stereo not given)	0.24	i
Cc1ccc(NC2c3ccccc3C(=O)N2CCN2CCOCC2)cc1 (stereo not given)	nt	i
COc1ccc(CSC(=N)N)cc1[N+](=O)[O-]	0.48	i
Cc1cc(/C=N\NC(=O)CC(=O)NC2CCCCC2)c(C)n1-c1cccc(Cl)c1Cl	4.7	i
COc1ccc(-c2cc(C(F)(F)F)nc(N3CCN(Cc4ccccc4)CC3)n2)cc1OC	-5.6	-5.6*
Cc1ccc(OCC(=O)Nc2ccccc2N2CCCC2)c(C)c1	-5.57	-5.57*
CN=C(C)/C(C(=O)OC)=C(/O)c1c(F)cccc1F	0.09	i
CC(C)(CNC(=O)Cc1ccc(Br)cc1)N1CCOCC1	1.72	i
Cc1ccc(NC(=O)c2ccc3nsnc3c2)c(C)c1	0.79	i
O=C(CNC(=O)c1ccc(Cl)cc1Cl)OCn1nnc2ccccc2c1=O	nt	i
c1ccc(C(c2nnnn2Cc2ccco2)N2CCN(c3nc4ccccc4s3)CC2)cc1 (stereo not given)	nt	i
O=C(NC(=S)Nc1ccc(Cl)cc1)c1cncc(Br)c1	2.85	i
CC(=O)N1c2ccc(S(=O)(=O)N3CCCC3C(=O)Nc3ccc(C)cc3)cc2CC1C (stereo not given)	nt	i
CN1CCN(c2cc(-c3ccccc3)nc3cc(-c4ccc(F)cc4)nn23)CC1	nt	i
CCN(CC)C(=O)C1CCN(C(=O)c2oc3ccc(C)cc3c2C)CC1	nt	i
COc1ccc(OCC(=O)Nc2ccc3nc(C)sc3c2)cc1	-9.62	-9.62*
CCc1cccc(NC2c3ccccc3C(=O)N2c2ccc(C)cn2)c1 (stereo not given)	-7.55	-7.55*
NC(=O)C1CCN(CC(=O)Nc2ccccc2N2CCOCC2)CC1	0.02	i
Cc1ccc(N=Cc2c(O)[nH]c3ccccc23)c([N+](=O)[O-])c1	nt	i
CS(=O)(=O)N(CC(=O)N1CCc2ccccc2C1)Cc1ccc(Cl)cc1	-6.04	-6.04*
O=C(NCc1csc2ccc(Cl)cc12)Nc1ccccc1	nt	i
N#Cc1c(-c2ccccc2F)cc(C2CC2)nc1SCC(=O)c1cccs1	11.7*	i
CN(Cc1ccccc1)Cc1c(F)cccc1F	6.61*	i
SMILES	KCNQ2 pot	KCNQ2 inh
Cc1ccc(S(=O)(=O)N2CCCCC2)cc1NC(=O)c1ccccn1	nt	i
COc1cc(C)c(Cl)cc1S(=O)(=O)NCc1ccco1	0.69	i
O=C(/C=C/c1cccc(F)c1)N(c1ccccn1)C1CCCCC1	nt	i
CC(C)c1ccc(Oc2cccc(C(=O)/C(C#N)=C/N(C)C)c2)cc1	-6.2	-6.2*
Cc1cccc([C@@H]2[C@@H]3C(=O)N(Cc4ccccc4)C(=O)[C@@H]3[C@]3(Cc4ccccc4)C(=O)N(c4ccc(C(F)(F)F)cc4)C(=O)N23)c1	nt	i
O=c1c(Oc2ccccc2)coc2cc(O)cc(O)c12	0.65	i
Cc1[nH]c(=O)c(C#N)c(C)c1CCC(=O)NCc1cccc(C(F)(F)F)c1	nt	i
Cc1ccc(C)c(S(=O)(=O)N2CCCOC2CNC(=O)C(=O)NC2CC2)c1 (stereo not given)	nt	i
CCN(C(=O)COC(=O)c1ccc(Cl)cc1N)C1CCCCC1	-6.4	-6.4*
CC(C)(C)c1ccc(OCc2ccc(C(=O)NCc3cccnc3)o2)cc1	nt	i
Cc1ccc(Oc2ncccc2C(=O)NCC(=O)O)cc1	2.12	i
Cn1c(=O)c([N+](=O)[O-])c(-n2ccnc2)c2ccccc21	-6.05	-6.05*
COc1ccccc1N(C)S(=O)(=O)c1ccc(C(=O)OCC(=O)N2CCCCCC2)cc1	0.54	i
CC(C)(C)n1nnnc1C(c1cccs1)N(Cc1ccccc1)Cc1cccnc1 (stereo not given)	nt	i
CCOC(=O)C(NC(C)=O)C(=O)Nc1ccc(C(C)(C)C)cc1 (stereo not given)	nt	i
O=S(=O)(Nc1ccc(S(=O)(=O)Nc2ncccn2)cc1)c1ccc(Cl)cc1	0.49	i
CC1=CC(C)(C)[N+](C)=CN1c1ccccc1	0.1	i
COc1ccc(OC)c(CC(=O)N2CCc3cc(OC)c(OC)cc3C2)c1	0.16	i
Cc1ccc(NC(=O)c2c3c(nc4ccccc24)CCC3)cc1	nt	i
CC(NC(=O)[C@H](Cc1c[nH]c2ccccc12)NC(=O)[C@@H]1Cc2ccccc2CN1)c1ccccc1 (stereo not given in full)	-5.89	-5.89*
Cc1cccc(NC(=S)NCC(C)CSc2ccc(Cl)cc2)c1 (stereo not given)	1.99	i
COc1cc(N/N=C(\C)c2ccc(N)cc2)nc(-c2ccccc2)n1	-6.8	-6.8*
Cc1ccc(NC(=O)Cc2ncc(C(F)(F)F)cc2Cl)cc1Cl	0.31	i
